# D2 PAM-1: HTS Assay for Positive Allosteric Modulators of the Human D2 Dopamine Receptor: Primary Screen for Potentiators. actives 0.34% (n = 340,000). HEK293 T-REx D2, calcium flux, EC20 dopamine potentiation. potentiation, % at 10 µM. AID 485347, 2010;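 active means potentiation over 3 SD above the plate norm, cut at about 30% in these data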
# Target sequence (P14416 whole entry, looked up): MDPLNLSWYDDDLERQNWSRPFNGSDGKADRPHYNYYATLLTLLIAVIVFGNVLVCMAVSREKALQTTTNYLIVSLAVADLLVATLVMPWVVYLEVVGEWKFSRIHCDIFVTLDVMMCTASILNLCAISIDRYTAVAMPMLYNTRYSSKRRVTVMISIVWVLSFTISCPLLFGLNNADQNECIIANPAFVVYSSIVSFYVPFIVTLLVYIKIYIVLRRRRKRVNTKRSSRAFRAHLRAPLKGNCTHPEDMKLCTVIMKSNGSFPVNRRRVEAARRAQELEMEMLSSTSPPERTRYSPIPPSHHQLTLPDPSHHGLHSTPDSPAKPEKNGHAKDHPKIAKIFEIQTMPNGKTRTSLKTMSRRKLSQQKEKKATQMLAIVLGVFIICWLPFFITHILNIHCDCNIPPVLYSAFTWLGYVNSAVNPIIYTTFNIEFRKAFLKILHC
#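 Using a no-wash calcium dye in inducible, force-coupled HEK293 Trex cells expressing D2, we tracked fluorescence each second for 180 s after compound, then for 180 s after EC20 dopamine to detect augmented signalling.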
# D2 ag-1: HTS Assay for Allosteric Agonists of the Human D2 Dopamine Receptor: Primary Screen for Agonists | D(2) dopamine receptor (Homo sapiens), P14416 | HEK293 T-REx D2 cells, calcium flux agonist mode | activation, % at 2 µM | actives 0.53% (n = 340,000) | AID 485358, 2010;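 active means activation over 3 SD above normal in the single-dose calcium agonist read, cut at about 30% in these data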
#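 Tetracycline-induced HEK293 T-REx cells with force-coupled D2 receptor, plated overnight at 30 C, loaded with no-wash calcium dye. After a 10 s baseline, compound was pin-added and calcium flux read kinetically for 180 s; calcium rises flagged agonists.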
# D2 antag: HTS Assay for Allosteric Antagonists of the Human D2 Dopamine Receptor: Primary Screen for Antagonists; HEK293 TREx D2 cells, calcium flux, dopamine EC80; inhibition, % at 10 µM; actives 2% (n = 340,000); in the data active means inhibition above about 30%; inactive means below that, where a call was filed
#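 Compounds are added to dye-loaded, induced HEK293 T-REx cells coupled to calcium release via D2; after a 3 min kinetic read an EC80 dopamine stimulus is given and fluorescence is recorded for 3 more min.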
# D2 PAM-2: Beta-Arrestin HTS for Positive Allosteric Modulators of the Human D2 Dopamine Receptor: Potentiators; D(2) dopamine receptor (Homo sapiens), P14416; DiscoveRx D2 beta-arrestin cells, luminescence, 90 min; 100% = 57 uM dopamine signal; potentiation, % (no concentration beside the values); actives 0.23% (n = 360,000); in the data active means potentiation above about 50%; inconclusive means mostly about 30% to 49%
#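 PathHunter beta-arrestin assay in DiscoveRx D2 cells. Compounds were added with an EC20 of dopamine (50 nM final) for 90 min at 37 deg C. Luminescence was read 1 h after detection reagent, with 57 uM dopamine as the EC100 control.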
# D2 ag-2: Beta-Arrestin HTS for Positive Allosteric Modulators of the Human D2 Dopamine Receptor: Agonists; DiscoveRx PathHunter D2 beta-arrestin, luminescence, 90 min; 100% = 57 uM dopamine signal; activation, % (no concentration beside the values); actives 0.084% (n = 360,000); in the data active means activation above about 40%; inconclusive means between about 15% and that limit
#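 DiscoveRx PathHunter D2 beta-arrestin cells (2,100/well) attached overnight, then compound-stimulated 90 min at 37 C in HBSS/10 mM HEPES/0.1% Tween-20 buffer; beta-galactosidase complementation read by luminescence after 1 h at ambient temperature. Dopamine 57 uM final (EC100) as control.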
# Hits are given with their value; i = inactive; ? = inconclusive; nt = not tested or not shown; ! = not confirmed by another sample. In the library only some 2.4% were active in any assay of this set; here they are far more common.
SMILES,D2 PAM-1,D2 ag-1,D2 antag,D2 PAM-2,D2 ag-2
O=C(c1ccc(F)cc1)C1CCN(Cc2ccccc2F)CC1,nt,nt,nt,i,i
CCOC(=O)c1cc(-c2ccc(F)cc2)n(CCC(=O)NCCc2ccc(C)cc2)c1C,i,i,nt,nt,nt
Nc1ncc(Br)cc1S(=O)(=O)NCCC(=O)NCc1ccc(F)cc1,i,i,i,i,i
CCn1nnc(NC(=O)c2ccc([N+](=O)[O-])o2)n1,i,i,i,i,i
Cc1ccccc1-n1cc(CNCc2c(C(=O)N(C)C)nc3ccc(Cl)cn23)cn1,i,i,i,i,i
Cc1ccc(Cl)c(OCCCN(C)Cc2ccccc2)c1,i,i,63.5,i,i
O=C(NCC1COc2ccccc2O1)c1ccc(Cl)c(S(=O)(=O)N2CCOCC2)c1 (centres undefined),i,i,31,i,i
Oc1ccc(N=Cc2ccc(-c3cccs3)s2)cc1,i,i,i,56,i
Cc1ccc(CNC(=O)CCCN2C(=O)COc3ccc(C)cc32)cc1,i,i,nt,nt,nt
O=C(COc1ccc(Br)cc1)N1CCN(c2ccccc2)CC1,i,i,i,i,i
Cc1ccc(Cn2cc(S(=O)(=O)c3ccc(C(C)C)cc3)c(=O)c3cc4c(cc32)OCO4)cc1,i,i,36.1,i,i
COc1ccc(OC)c(/C=N/NC(=O)CCc2n[nH]c(=O)[nH]c2=O)c1,i,i,i,i,i
Cc1ccc(NC(=O)CN2C(=O)CSc3ccc(S(=O)(=O)N(C)C)cc32)c(C)c1,i,i,nt,nt,nt
Cc1ccc(S(=O)(=O)Nc2cc(C)c(O)c(S(=O)(=O)c3ccc(C)cc3)c2)cc1,i,i,i,87.6,i
COc1cc(OC)c(NC(=O)c2nn(C)c3c2COc2ccccc2-3)cc1Cl,i,i,nt,nt,nt
CC(=O)CC(C)(C)Nc1nc2cc([N+](=O)[O-])ccc2o1,i,i,i,i,i
COc1ccccc1N1CCN(C2CCCN(Cc3ccc(Cl)cc3)C2)CC1 (centres undefined),i,i,37,i,i
Cc1cccc(N2CCN(C(=O)Cn3c(=O)c4cccn4c4ccc(F)cc43)CC2C)c1 (centres undefined),i,i,nt,nt,nt
CSc1cccc(NC(=O)CN2C(=O)COc3ccc(S(=O)(=O)N4CCC(C)CC4)cc32)c1,i,i,nt,nt,nt
COc1ccccc1OCC(=O)NCC1(N(C)C)CCCCC1,i,i,nt,nt,nt
Cn1c(-c2ccccc2)c(C(=O)CCl)c2ccccc21,38.8,i,i,i,i
Cc1cc(C)cc(NC(=O)CCC(=O)Nc2nnc(C(C)C)s2)c1,i,i,33,i,i
CCOc1cccc(OCCOCCN(C)Cc2ccccc2)c1,i,i,30.4,i,i
O=C(c1cccnc1)N1CCN(Cc2ccc3c(c2)OCO3)CC1,i,i,i,i,i
CN(CCNC(=O)c1ccc(/C=N/O)nc1)Cc1ccccc1,i,i,61,i,i
SMILES,D2 PAM-1,D2 ag-1,D2 antag,D2 PAM-2,D2 ag-2
CCOc1ccc(S(=O)(=O)N2CCN(S(=O)(=O)c3ccc(C(C)=O)cc3)CC2)cc1,i,i,35.7,i,i
Cc1cccc(NC(=O)CCNC(=O)c2ccccc2)c1,i,i,35,i,i
Cc1ccc([N+](=O)[O-])cc1Nc1nc(N2CCCC2)nc(N2CCCC2)n1,i,i,35,i,i
CCN(C(=O)c1cnc(N2CCN(c3ncccn3)CC2)c2ccccc12)c1cccc(Cl)c1,i,i,46,i,i
CN(c1ccc(OCC(=O)Nc2ccccc2C(=O)O)cc1)S(=O)(=O)c1ccc(Cl)cc1,nt,nt,nt,62.2,i
COc1ccc(Cl)cc1S(=O)(=O)n1cnc2ccccc21,i,i,79.0,i,i
CC(C)C(NC(=O)c1ccccc1)C(=O)NCC(c1ccccc1)N(C)C (centres undefined),nt,nt,nt,i,i
Cc1cc(NC(=O)CSc2nc(-c3ccco3)cc(C(F)(F)F)n2)no1,i,i,36,i,i
CCCCCn1c(=N)n(CC(O)COc2ccccc2OC)c2ccccc21 (centres undefined),i,i,32!,i,i
O=C(Nc1ccc(Cl)c(C(F)(F)F)c1)N1CCCC(O)C1 (centres undefined),i,i,30,i,i
COc1cc(NC(=O)Cn2c(=O)oc3cc(S(=O)(=O)N4CCCCCC4)ccc32)cc(OC)c1,i,i,nt,nt,nt
COc1c(C)cc(Br)cc1C(=O)O,i,i,40,i,i
COC(=O)C1=CN(Cc2ccc(OC)cc2)C=C(C(=O)OC)C1c1cc(OC)c(OC)c(OC)c1,i,i,i,i,i
CC(C)N(Cc1ccccc1)C(=O)CN1C(=O)c2ccccc2C1=O,i,i,i,i,i
Cc1cc(Cl)ccc1OCC(=O)N(Cc1ccc(N(C)C)cc1)CC1CCCO1 (centres undefined),i,i,nt,nt,nt
Cc1ccc2c(Sc3ccc(Cl)cc3)c(C(=O)NCCC(C)C)[nH]c2c1,i,i,nt,nt,nt
CC1Cc2ccccc2N1C(=O)CSc1nnc2n1C(C)(C)Cc1ccccc1-2 (centres undefined),34,i,i,i,i
O=C(CSC1=NCCN1)Nc1cccc([N+](=O)[O-])c1,i,i,49,i,i
COc1cc(C(=O)O/N=C2\C=CC(=O)C=C2C)cc(OC)c1OC,i,i,49.8,i,i
CCc1nn(CC(=O)NC2CC2)c(=O)c2cc3c(OC)cccc3n12,i,i,nt,nt,nt
Cc1ccccc1/C=C/c1nc2ccccc2c(=O)[nH]1,i,i,i,i,i
C[C@H](CCC(=O)O)[C@H]1CC[C@H]2[C@@H]3CC[C@@H]4C[C@H](O)CC[C@]4(C)[C@H]3CC[C@]12C,i,i,i,i,i
COc1ccc(C(=O)Nc2ccccc2SCc2cc(=O)n3nc(C)sc3n2)cc1OC,i,i,i,i,i
OC(CN1CCN(Cc2ccc3c(c2)OCO3)CC1)c1c[nH]c2ccccc12 (centres undefined),i,i,i,i,i
